# Compounds without any hit were thinned out: in the full panel of roughly 79,000, 15% have a hit. A number with no mark means an inactive call. The source made the active and inactive calls. Rule as the data show it: active = growth inhibition above about 70%; inactive = the rest.
# Assays:
# [1] = NCI Yeast Anticancer Drug Screen. Data for the rad52 strain (AID 147);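 also: 0% = growth of vehicle-treated control cultures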; conditions: S. cerevisiae rad52 mutant growth inhibition, stronger effect = higher value
# Method in brief: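 Growth of repair-deficient yeast cells was compared between compound-treated and vehicle-treated cultures to give percent inhibition.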
# [2] = NCI Yeast Anticancer Drug Screen. Data for the wt1 strain (AID 149);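 also: 0% = growth of vehicle-treated wt1 cultures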; conditions: S. cerevisiae wt1 strain (SPY 50644) growth inhibition, stronger effect = higher value
# Method in brief: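 Using yeast strain wt1, compound-induced growth inhibition was determined against vehicle-treated cultures.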
# [3] = NCI Yeast Anticancer Drug Screen. Data for the rad50EPP+ strain (AID 151);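 also: 0% = growth of vehicle-treated control cultures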; conditions: S. cerevisiae rad50 mutant strain, stronger effect = higher value
# Method in brief: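 Measured: growth inhibition of rad50EPP+ yeast. Reference: vehicle-treated controls. Screen uses strains with defined genetic alterations in DNA damage repair or cell cycle control.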
# [4] = NCI Yeast Anticancer Drug Screen. Data for the mgt1 strain (AID 153); conditions: S. cerevisiae mgt1 mutant growth inhibition, stronger effect = higher value
# Method in brief: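 Compounds were applied to mgt1 mutant yeast, and growth was then compared against vehicle-treated control cultures to give percent inhibition.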
# [5] = NCI Yeast Anticancer Drug Screen. Data for the rad50 strain (AID 155);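 also: 0% = growth of vehicle-only cultures of the same strain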; conditions: S. cerevisiae rad50 strain growth inhibition, stronger effect = higher value
# Method in brief: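 Relative growth inhibition (compound vs vehicle) was measured in yeast with a defined repair-gene alteration.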
# [6] = NCI Yeast Anticancer Drug Screen. Data for the mec2-1 strain (AID 157); conditions: S. cerevisiae mec2-1 strain, stronger effect = higher value
# Method in brief: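 Compounds were applied to mec2-1 yeast cells. Their growth was then compared with that of vehicle-treated cultures to give growth inhibition.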
# [7] = NCI Yeast Anticancer Drug Screen. Data for the rad14 strain (AID 159);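 also: 0% = growth of vehicle-treated control cultures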; conditions: S. cerevisiae rad14 strain growth inhibition, stronger effect = higher value
# Method in brief: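 Screen for anticancer potential: a yeast strain altered in DNA damage repair is grown with compound, and reduced growth is quantified against vehicle controls.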
# [8] = NCI Yeast Anticancer Drug Screen. Data for the sgs1 mgt1 strain (AID 161);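 also: 0% = growth of cultures given vehicle only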; conditions: S. cerevisiae sgs1 mgt1 strain, stronger effect = higher value
# Method in brief: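 Yeast cells carrying a defined DNA-repair defect were exposed to test compounds. Growth inhibition was measured relative to vehicle-treated controls.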
# [9] = NCI Yeast Anticancer Drug Screen. Data for the cln2 rad14 strain (AID 165);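 also: 0% = growth equal to vehicle treated cultures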; conditions: S. cerevisiae cln2 rad14 strain, stronger effect = higher value
# Method in brief: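 Strain: cln2 rad14 yeast, altered in cell cycle control and DNA damage repair. Read-out: growth inhibition vs vehicle.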
# [10] = NCI Yeast Anticancer Drug Screen. Data for the bub3 strain (AID 167); conditions: S. cerevisiae bub3 mutant strain, stronger effect = higher value
# Method in brief: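 Screening used yeast with an engineered genetic alteration affecting cell cycle control. Compound-exposed cultures were compared with vehicle cultures, and reduced growth was taken as inhibition.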
# [11] = NCI Yeast Anticancer Drug Screen. Data for the wt2 strain (AID 169);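 also: 0% = growth of vehicle-treated yeast cultures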; conditions: S. cerevisiae wt2 strain growth inhibition, stronger effect = higher value
# Method in brief: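 Growth of compound-treated yeast is measured and expressed as inhibition relative to vehicle-only controls.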
# [12] = NCI Yeast Anticancer Drug Screen. Data for the mlh1 strain (AID 171);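 also: 0% = growth of vehicle-treated control cultures of the same strain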; conditions: S. cerevisiae mlh1 strain growth inhibition, stronger effect = higher value
# Method in brief: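 Test agents were incubated with yeast bearing a defined DNA damage repair or cell cycle control alteration; values are growth inhibition normalised to vehicle-treated cultures.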
# [13] = NCI Yeast Anticancer Drug Screen. Data for the sgs1 strain (AID 173);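 also: 0% = growth of vehicle-only control cultures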; conditions: S. cerevisiae sgs1 mutant, stronger effect = higher value
# Method in brief: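 Strain with an altered DNA repair or cell cycle pathway exposed to compound. Growth then measured. Value = inhibition versus vehicle control.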
# [14] = NCI Yeast Anticancer Drug Screen. Data for the mlh1 rad18 strain (AID 175); conditions: S. cerevisiae mlh1 rad18 strain growth inhibition, stronger effect = higher value
# Method in brief: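 A repair-deficient yeast strain is exposed to test compound, and growth is scored relative to vehicle-treated controls.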
# [15] = NCI Yeast Anticancer Drug Screen. Data for the rad18 strain (AID 177); conditions: S. cerevisiae rad18 mutant growth inhibition, stronger effect = higher value
# Method in brief: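 DNA-repair-defective yeast; compound treatment; growth inhibition scored against vehicle.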
# [16] = at 5.0 µM (retest, dose inferred, filed as 0.5)
# [17] = at 50.0 µM (retest, dose inferred, filed as 5.0)
smiles,measurement,setting,value
CSc1s[s+]c(SC)c1-c1ccccc1,growth inhibition,[1]; at 1.2 µM,13%
same,growth inhibition,[1]; at 3.7 µM,4%
same,growth inhibition,[1]; at 11.0 µM,9%
same,growth inhibition,[1]; at 33.0 µM,54%
same,growth inhibition,[1]; at 100.0 µM,72% (active)
same,growth inhibition,[2]; at 1.2 µM,5%
same,growth inhibition,[2]; at 3.7 µM,15%
same,growth inhibition,[2]; at 11.0 µM,18%
same,growth inhibition,[2]; at 33.0 µM,49%
same,growth inhibition,[2]; at 100.0 µM,65%
same,growth inhibition,[3]; at 1.2 µM,14%
same,growth inhibition,[3]; at 3.7 µM,10%
same,growth inhibition,[3]; at 11.0 µM,61%
same,growth inhibition,[3]; at 33.0 µM,93% (active)
same,growth inhibition,[3]; at 100.0 µM,89% (active)
same,growth inhibition,[4]; at 1.2 µM,13%
same,growth inhibition,[4]; at 3.7 µM,28%
same,growth inhibition,[4]; at 11.0 µM,25%
same,growth inhibition,[4]; at 33.0 µM,59%
same,growth inhibition,[4]; at 100.0 µM,76% (active)
same,growth inhibition,[5]; at 1.2 µM,-3%
same,growth inhibition,[5]; at 3.7 µM,2%
same,growth inhibition,[5]; [16],28%
same,growth inhibition,[5]; at 11.0 µM,11%
same,growth inhibition,[5]; at 33.0 µM,58%
same,growth inhibition,[5]; [17],46%
same,growth inhibition,[5]; at 50.0 µM,72.3% (active)
same,growth inhibition,[5]; at 100.0 µM,68%
same,growth inhibition,[6]; at 1.2 µM,7%
same,growth inhibition,[6]; at 3.7 µM,-5%
same,growth inhibition,[6]; [16],48%
same,growth inhibition,[6]; at 11.0 µM,1%
same,growth inhibition,[6]; at 33.0 µM,51%
same,growth inhibition,[6]; [17],52%
same,growth inhibition,[6]; at 50.0 µM,60.6%
same,growth inhibition,[6]; at 100.0 µM,59%
same,growth inhibition,[7]; at 1.2 µM,-31%
same,growth inhibition,[7]; at 3.7 µM,-23%
same,growth inhibition,[7]; at 11.0 µM,-21%
same,growth inhibition,[7]; at 33.0 µM,21%
same,growth inhibition,[7]; at 100.0 µM,59%
same,growth inhibition,[8]; [16],-6%
same,growth inhibition,[8]; [17],73% (active)
same,growth inhibition,[9]; [16],26%
same,growth inhibition,[9]; [17],59%
same,growth inhibition,[10]; at 1.2 µM,9%
same,growth inhibition,[10]; at 3.7 µM,12%
same,growth inhibition,[10]; [16],36%
same,growth inhibition,[10]; at 11.0 µM,24%
same,growth inhibition,[10]; at 33.0 µM,66%
same,growth inhibition,[10]; [17],72% (active)
same,growth inhibition,[10]; at 100.0 µM,75% (active)
same,growth inhibition,[11]; at 1.2 µM,-26%
same,growth inhibition,[11]; at 3.7 µM,-19%
same,growth inhibition,[11]; at 11.0 µM,-34%
same,growth inhibition,[11]; at 33.0 µM,39%
same,growth inhibition,[11]; at 100.0 µM,68%
same,growth inhibition,[12]; at 1.2 µM,-35%
same,growth inhibition,[12]; at 3.7 µM,-23%
same,growth inhibition,[12]; at 11.0 µM,-14%
same,growth inhibition,[12]; at 33.0 µM,52%
same,growth inhibition,[12]; at 100.0 µM,13%
same,growth inhibition,[13]; at 1.2 µM,-20%
same,growth inhibition,[13]; at 3.7 µM,-29%
same,growth inhibition,[13]; at 11.0 µM,-15%
same,growth inhibition,[13]; at 33.0 µM,47%
same,growth inhibition,[13]; at 100.0 µM,70% (active)
same,growth inhibition,[14]; [16],34%
same,growth inhibition,[14]; [17],56%
same,growth inhibition,[14]; at 50.0 µM,71.8% (active)
same,growth inhibition,[15]; at 1.2 µM,3%
same,growth inhibition,[15]; at 3.7 µM,14%
same,growth inhibition,[15]; at 11.0 µM,22%
same,growth inhibition,[15]; at 33.0 µM,63%
same,growth inhibition,[15]; at 100.0 µM,73% (active)

# From PubChem BioAssay (NCI)
